# Experimental data as given in PubChem BioAssay AID624305 (National Center for Advancing Translational Sciences (NCATS), 2012).
# Records with an inconclusive call do not appear. Activity calls are given as the source filed them. The call rests on the fitted dose curve; in most records, active means well fitted activation curve with a large enough effect; inconclusive means small, poorly fitted or top-dose-only effect; inactive means no such curve, though single readings can be large or run the other way.
# Assay: qHTS assay for re-activators of p53 using a Luc reporter: Hit Validation; further: nearly all actives have a fitted effect of over 75% in size; on activation: 0% is about no effect
# Conditions: p53-responsive luciferase reporter cells, luminescence, H1299 line expressing heat-sensitive Ala138Val p53; series mostly up to 46.1 µM; activation: at the top concentration
# Procedure, shortened: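 Hit confirmation with a 1:5 dilution series, at 37 deg C for 24 hrs, in H1299 cells co-expressing temperature-sensitive p53-A138V and p53-responsive luciferase. Nocodazole served as control; luminescence read after 10 min with detection reagent.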
# Potency means the concentration at half of the fitted maximal effect.
Compound,activation,Potency
O=[N+]([O-])c1cc(C(F)(F)F)ccc1NCCc1c[nH]c2ccccc12,5.73% (inactive),
CC1CC1C(=O)Nc1nc2ccc(S(C)(=O)=O)cc2s1 (stereo not drawn),37.5% (inactive),
Cc1cc(C(c2nnnn2Cc2ccccc2)N2CCOCC2)c(C)n1-c1ccc2c(c1)OCO2 (stereo not drawn),4.17% (inactive),
O=C(NCCC1=CCCCC1)c1ccc(F)c(S(=O)(=O)N2CCOCC2)c1,-84.4% (inactive),
O=C(NOCc1ccccc1)c1ccc(Cl)cc1,,1.84 µM (active)
CC(C)N1CCc2c(sc(NC(=S)NC(=O)c3ccccc3)c2C#N)C1,7.78% [at 9.22 µM] (inactive),
CN(C)c1ccc(NC(=O)CCCc2ccccc2)cc1,,1.46 µM (active)
Clc1ccc(OCc2nc(-c3ccccn3)n[nH]2)cc1,-5.21% (inactive),
CC1(C)Oc2ccc(NC(=O)C3COc4ccccc4O3)cc2O1 (stereo not drawn),,1.3 µM (active)
CC(C)CCn1cnc2c(sc3nc4c(cc32)CSC(C)(C)C4)c1=O,,0.517 µM (active)
N#C/C(=C/c1ccccc1[N+](=O)[O-])c1nc(C2CC2)cs1,,5.8 µM (active)
COc1cc(NC(=O)CN2CCCCC2)c(C)cc1[N+](=O)[O-],9.16% [at 9.22 µM] (inactive),
COc1ccc(-c2cc3ccc(F)cc3cn2)cc1,,0.92 µM (active)
CC(C)NC(=S)N1CCN(S(C)(=O)=O)CC1,-7.81% (inactive),
O=C(O)C1C2C=CC(C2)C1C(=O)Nc1ccccc1Br (stereo not drawn),2.08% (inactive),
O=C(NC(=S)NC1CCCCC1)c1ccccc1[N+](=O)[O-],-10.9% (inactive),
O=C(CCS(=O)(=O)c1ccccc1)Nc1nc2c(s1)CCCC2,24.5% (inactive),
Cc1nn(-c2ccccc2)c(N2CCCC2)c1/C=N/NC(=O)c1cc(-c2ccccc2)nc2ccccc12,-9.9% (inactive),
CCCC(=O)NC(c1cccs1)c1cc([N+](=O)[O-])c2cccnc2c1O (stereo not drawn),14.6% (inactive),

Compound,activation,Potency
O=C(CSc1nnc(-c2ccc3c(c2)OCCO3)o1)N1CCCC1,,7.31 µM (active)
COc1ccc(C(=O)N=c2nc3ccccn3s2)cc1,,0.092 µM (active)
COC(=O)c1ccc(/C=C/c2ccc3cccc(OC(C)=O)c3n2)cc1,,2.91 µM (active)
O=C(Nc1ccc(N2CCCCCC2)cc1)c1ccc[nH]1,,1.16 µM (active)
Cn1c(-c2ncc(F)cc2F)cc2onc(-c3c(F)cccc3Cl)c2c1=O,,2.59 µM (active)
CCc1ccc(NC(=O)c2cnn3ccccc23)cc1,,0.92 µM (active)
Cc1cc(=O)[nH]c(N/N=C/c2ccccn2)n1,,13 µM (active)
COc1ccc(N2CCN(C3CCCN(Cc4cccc(OC)c4)C3)CC2)cc1 (stereo not drawn),37% (inactive),
COc1ccccc1C(=O)NC(=S)NNC(=O)c1sc2ccccc2c1Cl,43.8% (inactive),
c1cnc2c(OCc3nc4ccccc4[nH]3)cccc2c1,,6.51 µM (active)
C(=N\Nc1nc2ccccc2s1)/c1ccc2c(c1)OCO2,,2.59 µM (active)
O=C(CC(=O)c1ccccc1O)c1cccc(F)c1,22.4% (inactive),
COc1ccc(CCNC2CCC(c3ccccc3)CC2)cc1 (stereo not drawn),-6.77% (inactive),
Cc1ccc(/C=N/NC(=O)c2cccs2)s1,,5.8 µM (active)
COc1ccc(CC(=O)Nc2ccc(C(=O)Nc3ccccc3C(=O)O)cc2)cc1OC,3.12% (inactive),
O=C(/C=C/Nc1ccccc1C(=O)O)c1cccs1,-83.9% (inactive),
COCCSc1ccccc1C(=O)Nc1cc(C)ccn1,20.8% (inactive),
COc1ccc(-c2nnc(SCC(=O)/C(C#N)=C(\C)N)o2)cc1,,0.326 µM (active)
O=C(CC1CCCCC1)NCc1ccc(Cl)cc1,,11.6 µM (active)
